Measurements from PubChem BioAssay (NCI).
Compounds without any hit were thinned out: in the full panel of roughly 79,000, 15% have a hit. No stated cut-off is given here; in the data, active means growth inhibition above about 70%; inactive means the rest.

Assays:
[1] = NCI Yeast Anticancer Drug Screen. Data for the rad50 strain (AID 155);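 further: 0% = growth of vehicle-only cultures of the same strain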; settings: S. cerevisiae rad50 strain growth inhibition, active compounds read high; at 50.0 µM unless noted
How it was run: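 Cells are treated with compound, grown, and their growth is then scored against vehicle-only cultures of the same repair-deficient yeast strain.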

[2] = NCI Yeast Anticancer Drug Screen. Data for the mec2-1 strain (AID 157); settings: S. cerevisiae mec2-1 strain, active compounds read high; at 50.0 µM unless noted
How it was run: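 Cells of the genetically defined mec2-1 yeast strain are incubated with test compound. Inhibition of growth is calculated against vehicle-treated controls.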

[3] = NCI Yeast Anticancer Drug Screen. Data for the sgs1 mgt1 strain (AID 161);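 further: 0% = growth of cultures given vehicle only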; settings: S. cerevisiae sgs1 mgt1 strain, active compounds read high; at 50.0 µM unless noted
How it was run: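 Mutant yeast exposed to compound; growth scored against vehicle-only wells.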

[4] = NCI Yeast Anticancer Drug Screen. Data for the cln2 rad14 strain (AID 165);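 further: 0% = growth equal to vehicle treated cultures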; settings: S. cerevisiae cln2 rad14 strain, active compounds read high; at 50.0 µM unless noted
How it was run: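 The screen exposed genetically defined yeast (cln2 rad14) to test compounds and scored growth inhibition relative to vehicle-treated controls.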

[5] = NCI Yeast Anticancer Drug Screen. Data for the bub3 strain (AID 167); settings: S. cerevisiae bub3 mutant strain, active compounds read high; at 50.0 µM unless noted
How it was run: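 Part of a panel of yeast mutants defective in DNA damage repair or cell cycle regulation. Each strain is grown with compound, and inhibition is calculated relative to solvent-treated cultures.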

[6] = NCI Yeast Anticancer Drug Screen. Data for the mlh1 rad18 strain (AID 175); settings: S. cerevisiae mlh1 rad18 strain growth inhibition, active compounds read high; at 50.0 µM unless noted
How it was run: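 Compound-treated yeast growth, normalised to vehicle controls. Strain bears defined DNA repair mutations.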

Measured: growth inhibition

CCOc1ccc2nc(NC(=O)C(=O)C(c3cnc4ccccc4n3)[N+](=O)[O-])sc2c1 (stereo not given)
inactive: [1] 23.6% | [2] -13.4% | [3] 24.4% | [4] 8.95% | [5] -22.4% | [6] 13.8%

CN(C)CCNC(=O)Nc1cccc2ccccc12
inactive: [1] 16% | [2] 8.35% | [3] -0.8% | [4] 16.6% | [5] -6.5% | [6] 2.25%

c1ccc(OC2=NC3=S(S2)SC(Oc2ccccc2)=N3)cc1
inactive: [1] 43.2% | [2] -4.15% | [3] 56.7% | [4] 10.6% | [5] 12.5% | [6] -3.35%

N.N.O=P([O-])([O-])C1(P(=O)([O-])[O-])CCCCCN1.[Pt+2]
inactive: [1] 13.6% | [2] 22.4% | [3] -5.05% | [4] 6.25% | [5] 23.7% | [6] 11.2%

CS/C(=N\c1nccs1)NC(=O)c1cccc(Cl)c1
inactive: [1] 7.65% | [2] 20.4% | [3] 30.2% | [4] 18.8% | [5] 22.4% | [6] 10.8%

CCc1ccc(NC(=O)c2ccc(Cl)cc2Cl)cc1
inactive: [1] 4.9% | [2] 34.5% | [3] 7.7% | [4] 2.95% | [5] 11.8% | [6] 0.95%

CCN(CC)C(=O)c1c(N2CCOCC2)cc(N(CC)CC)oc1=O
inactive: [1] -10.2% | [2] -8.25% | [3] -46.6% | [4] -8.85% | [5] -37.9% | [6] -40.6%

CCC1(C)OCCO1
inactive: [1] 0.5% | [2] -13.5% | [3] -12.1% | [4] -29.9% | [5] 1.05% | [6] 2.2%

COc1cc(O)c(C(=O)/C=C/c2ccccc2)c(OC)c1
inactive: [1] 1.05% | [2] -12.1% | [3] 27.1% | [4] 15.6% | [5] 15.1% | [6] -21.4%

CCCCC(CCCC)C(=O)O
inactive: [1] -22.3% | [2] -9.65% | [3] -9.85% | [4] 50% | [5] 10.9% | [6] -9.3%

ClN(Cl)c1nc(-c2ccccc2)nc(N(Cl)Cl)n1
inactive: [1] 18.1% | [2] 29.6% | [3] 34.9% | [4] -38.1% | [5] 32.5% | [6] 31.5%

O=C1CSC(c2cccc([N+](=O)[O-])c2)N1c1nncs1 (stereo not given)
inactive: [1] 8.55% | [2] 11.7% | [3] 6.8% | [4] 5.15% | [5] 3.4% | [6] 5.5%

Cc1cc(=O)c2c(o1)C(=O)c1occc1C2=O
inactive: [1] -9.5% | [2] -34.5% | [3] -3.9% | [4] 5.85% | [5] -6.1% | [6] -13%

Cc1cc(OCC(=O)O)cc(C)c1C
inactive: [1] 1% | [2] -8.5% | [3] -15.1% | [4] -18.6% | [5] -4.55% | [6] -1.45%

CC(C)(Br)C(Br)CCC(C)(Br)C(Br)CO (stereo not given)
inactive: [1] 10.9% | [2] -0.7% | [3] -3.8% | [4] -12.1% | [5] 0.55% | [6] -1.3%

CC(O)CNc1nc(N)[nH]c(=O)c1[N+](=O)[O-] (stereo not given)
inactive: [1] 4.45% | [2] 2.35% | [3] 1.45% | [4] -41.5% | [5] -9.95% | [6] -1.6%

NC(=O)Cc1ccc2c3c(cccc13)CC2
inactive: [1] 15.4% | [2] 5.45% | [3] 2.45% | [4] -34.2% | [5] 11.8% | [6] 9.05%

CCCCCCCCCCCCCCCCCC(=O)N1CCN(C(=O)CCCCCCCCCCCCCCCCC)C1
inactive: [1] 30.4% | [2] -18.3% | [3] -4.3% | [4] -19.2% | [5] -1.25% | [6] 1.05%

COc1ccc2c(c1)-c1c(ccc(OC)c1O)CC(c1ccccc1)[N+](C)(C)CC2 (stereo not given)
inactive: [1] -5.8% | [2] 10.7% | [3] -5.55% | [4] -12.4% | [5] 2.25% | [6] -2.5%

CCCCCCCS(=O)c1nc2ccccc2s1 (stereo not given)
inactive: [1] 37.2% | [2] 15.2% | [3] 60.9% | [4] 20.2% | [5] 42.8% | [6] 27.6%
